# PubChem BioAssay (Tox21)
# Inconclusive results are not listed. Entries that show only a call come without a potency. The source made the active and inactive calls. Unless noted, the call rests on the fitted dose curve; in most records, active means well fitted curve in the direction sought with a large enough effect in the repeat runs; inconclusive means weak or mixed curves; inactive means no such curve, though single readings can be large; an effect the other way counts as inactive or inconclusive.
# Columns and labels:
# [1] = biological target: Thyrotropin-releasing hormone receptor (Homo sapiens) (UniProt P34981); experiment: qHTS assay to identify small molecule agonists of the thyrotropin-releasing hormone receptor (TRHR) signaling pathway (AID 1346891; calls by dose curve;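 further: HEK293 cells expressing TRHR with calcium dye readout; series mostly up to about 58 µM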)
# Chain of Thyrotropin-releasing hormone receptor (Homo sapiens) (P34981 whole entry, looked up): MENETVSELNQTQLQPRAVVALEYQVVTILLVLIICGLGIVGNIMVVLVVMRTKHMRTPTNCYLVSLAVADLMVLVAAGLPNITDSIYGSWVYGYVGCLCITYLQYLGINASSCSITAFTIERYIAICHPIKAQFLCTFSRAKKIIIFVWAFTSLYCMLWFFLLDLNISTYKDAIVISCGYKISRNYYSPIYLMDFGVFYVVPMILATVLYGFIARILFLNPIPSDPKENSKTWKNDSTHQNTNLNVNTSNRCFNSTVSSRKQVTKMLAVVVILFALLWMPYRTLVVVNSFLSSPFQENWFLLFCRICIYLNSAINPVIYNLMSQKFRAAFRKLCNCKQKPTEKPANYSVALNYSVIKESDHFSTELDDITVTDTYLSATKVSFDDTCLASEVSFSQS
# How it was run: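 HEK293/TRHR cells, 1500 per well, 18 h 37 °C; Ca dye 2 h 37 °C; pin-tool compound addition (agonist mode); kinetic fluorescence 3 min, 1 s reads; 15 concentrations, triplicate.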
# [2] = Human pregnane X receptor (PXR) small molecule agonists, qHTS cell viability counter screen (AID 1346977); further: nearly all actives have a fitted effect of over 50% in size
# How it was run: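 Fluorescence read-out (CellTiter-Fluor) of viability in PXR-Luc HepG2 cells, multiplexed with the luciferase agonist read. Compounds in DMSO added after 5hr plating; 24hr total exposure at 37C, 5% CO2.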
# [3] = Caspase-3/7 induction in HepG2 cells by small molecules, qHTS assay (AID 1346978); further: nearly all actives have a fitted effect of over 15% in size
# How it was run: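 Wild-type HepG2 cells (2,000/well) were settled 5 h at 37 C, 5% CO2, then exposed to compounds in DMSO for 17 h. Caspase-3/7 activity was read by luminescence 30 min after adding Caspase-Glo 3/7 reagent at room temperature.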
# [4] = Caspase-3/7 induction in CHO-K1 cells by small molecules, qHTS cell viability counter screen (AID 1346979); further: nearly all actives have a fitted effect of over 35% in size
# How it was run: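 CHO-K1 wt, 1,500 cells/well; 5hr pre-incubation 37C/5% CO2; compound pin transfer (DMSO); 16hr exposure; CellTiter-Fluor added, 1hr, fluorescence read.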
# [5] = Caspase-3/7 induction in CHO-K1 cells by small molecules, qHTS assay (AID 1346980); further: nearly all actives have a fitted effect of over 15% in size
# How it was run: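 Wild-type cells were seeded at 1,500 per well and settled 5 hr at 37 C, 5% CO2, then exposed to DMSO-dissolved compounds for 17 hr. Caspase-Glo 3/7 reagent was added, and luminescence was read after 30min at room temperature.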
# [6] = Caspase-3/7 induction in HepG2 cells by small molecules, qHTS cell viability counter screen (AID 1346981); further: series mostly up to about 92 µM; nearly all actives have a fitted effect of over 30% in size
# How it was run: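 Wild-type HepG2 cells, 2,000/well, settled 5 hr at 37 C, 5% CO2 before compound addition. Viability read by CellTiter-Fluor fluorescence, reagent added after 16 hr compound exposure, then 1 hr at 37C, in the same wells as the caspase read.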
# [7] = biological target: Nuclear receptor subfamily 1 group I member 2 (Homo sapiens) (UniProt O75469); experiment: Human pregnane X receptor (PXR) small molecule agonists, qHTS assay (AID 1346982); further: nearly all actives have a fitted effect of over 35% in size; further: potency means the concentration at half of the fitted maximal effect
# Chain of Nuclear receptor subfamily 1 group I member 2 (Homo sapiens) (O75469 whole entry, looked up): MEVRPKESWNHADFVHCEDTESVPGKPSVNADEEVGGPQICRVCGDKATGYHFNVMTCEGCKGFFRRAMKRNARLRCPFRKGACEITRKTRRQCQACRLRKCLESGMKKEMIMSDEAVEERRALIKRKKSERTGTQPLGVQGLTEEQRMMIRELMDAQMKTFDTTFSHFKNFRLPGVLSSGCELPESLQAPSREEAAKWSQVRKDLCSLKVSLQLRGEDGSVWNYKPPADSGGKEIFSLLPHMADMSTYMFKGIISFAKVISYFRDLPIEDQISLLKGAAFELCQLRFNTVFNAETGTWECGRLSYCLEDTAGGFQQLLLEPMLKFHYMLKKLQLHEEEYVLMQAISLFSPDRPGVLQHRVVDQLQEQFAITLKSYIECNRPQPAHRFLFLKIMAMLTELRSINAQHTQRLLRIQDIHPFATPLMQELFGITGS
# How it was run: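 PXR-Luc HepG2 reporter cells (CYP3A4-driven luciferase) in 5% charcoal-stripped FBS medium, plated 5 h before compound addition, then treated 24 h at 37C. Luciferase read by ONE-Glo luminescence after 30 min at room temperature.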
# [8] = biological target: Cytochrome P450 2D6 (Homo sapiens) (UniProt P10635); experiment: Cytochrome P450 Family 2 Subfamily D Member 6 (CYP2D6) small molecule antagonists: luciferase reporter qHTS assay (AID 1671196); further: series mostly up to about 120 µM; nearly all actives have a fitted effect of over 50% in size
# Chain of Cytochrome P450 2D6 (Homo sapiens) (P10635 whole entry, looked up): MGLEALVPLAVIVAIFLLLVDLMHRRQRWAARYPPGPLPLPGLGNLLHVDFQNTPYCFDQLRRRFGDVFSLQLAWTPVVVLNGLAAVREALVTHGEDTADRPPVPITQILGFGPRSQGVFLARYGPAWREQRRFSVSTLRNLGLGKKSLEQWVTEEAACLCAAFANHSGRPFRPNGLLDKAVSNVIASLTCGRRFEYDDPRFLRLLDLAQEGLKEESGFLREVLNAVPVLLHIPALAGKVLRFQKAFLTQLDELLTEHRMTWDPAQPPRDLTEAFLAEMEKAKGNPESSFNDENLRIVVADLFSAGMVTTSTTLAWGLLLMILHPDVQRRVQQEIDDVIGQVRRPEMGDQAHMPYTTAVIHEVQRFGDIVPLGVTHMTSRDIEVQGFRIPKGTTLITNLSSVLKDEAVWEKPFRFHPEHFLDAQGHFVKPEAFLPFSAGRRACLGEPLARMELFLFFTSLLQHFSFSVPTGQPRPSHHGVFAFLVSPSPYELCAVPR
# How it was run: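 Cell-free P450-Glo system: CYP2D6 with proluciferin substrate was pre-incubated with compound for 10 min, then reacted with NADPH regeneration for 1 h at room temperature. Luciferin product was detected after 20 min, and data were reported as relative luminescence units.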
# [9] = biological target: Cytochrome P450 2C19 (Homo sapiens) (UniProt P33261); experiment: Cytochrome P450 Family 2 Subfamily C Member 19 (CYP2C19) small molecule antagonists: luciferase reporter qHTS assay (AID 1671197); further: nearly all actives have a fitted effect of over 65% in size; further: potency means the concentration at half of the fitted maximal effect
# Chain of Cytochrome P450 2C19 (Homo sapiens) (P33261 whole entry, looked up): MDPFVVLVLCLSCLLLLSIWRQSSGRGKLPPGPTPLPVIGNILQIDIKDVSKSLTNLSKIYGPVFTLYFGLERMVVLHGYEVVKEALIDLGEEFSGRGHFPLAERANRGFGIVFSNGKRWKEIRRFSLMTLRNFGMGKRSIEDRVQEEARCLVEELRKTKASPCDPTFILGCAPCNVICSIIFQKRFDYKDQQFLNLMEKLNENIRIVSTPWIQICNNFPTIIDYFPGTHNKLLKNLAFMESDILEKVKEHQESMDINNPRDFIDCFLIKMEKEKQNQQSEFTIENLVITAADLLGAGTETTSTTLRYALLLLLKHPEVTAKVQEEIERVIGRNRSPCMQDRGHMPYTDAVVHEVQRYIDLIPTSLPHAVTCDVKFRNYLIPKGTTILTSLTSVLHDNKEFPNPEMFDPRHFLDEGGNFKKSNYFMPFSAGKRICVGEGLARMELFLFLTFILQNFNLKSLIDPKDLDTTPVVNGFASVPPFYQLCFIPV
# How it was run: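 Luminescent readout of CYP2C19 activity: luciferin product detected 20 min after adding detection reagent. Before that, compound and enzyme-substrate mix preincubated 10 min at room temperature; NADPH-regenerating system started a 1 h, 37C reaction. Ketoconazole as positive control.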
# [10] = biological target: Cytochrome P450 2C9 (Homo sapiens) (UniProt P11712); experiment: Cytochrome P450 Family 2 Subfamily C Member 9 (CYP2C9) small molecule antagonists: luciferase reporter qHTS assay (AID 1671198); further: nearly all actives have a fitted effect of over 50% in size; further: potency means the concentration at half of the fitted maximal effect
# Chain of Cytochrome P450 2C9 (Homo sapiens) (P11712 whole entry, looked up): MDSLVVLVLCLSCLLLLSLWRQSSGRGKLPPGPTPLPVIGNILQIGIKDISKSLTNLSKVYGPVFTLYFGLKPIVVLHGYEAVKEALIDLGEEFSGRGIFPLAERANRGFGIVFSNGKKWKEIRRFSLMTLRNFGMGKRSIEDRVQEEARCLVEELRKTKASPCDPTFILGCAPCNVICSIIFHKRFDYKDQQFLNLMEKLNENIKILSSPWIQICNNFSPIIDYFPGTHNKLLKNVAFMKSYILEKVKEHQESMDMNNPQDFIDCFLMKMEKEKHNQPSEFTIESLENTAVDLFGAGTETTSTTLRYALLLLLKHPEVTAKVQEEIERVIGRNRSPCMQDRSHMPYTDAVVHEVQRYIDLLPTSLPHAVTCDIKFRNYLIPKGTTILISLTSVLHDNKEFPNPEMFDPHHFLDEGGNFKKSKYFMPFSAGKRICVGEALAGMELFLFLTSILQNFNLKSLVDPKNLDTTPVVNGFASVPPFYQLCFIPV
# How it was run: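 CYP2C9 activity was measured with a P450-Glo proluciferin substrate. Enzyme–substrate mix was held with compound for 10 min at room temperature, then NADPH regeneration solution was added for 1 h at 37C. Luciferin product was read as luminescence.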
# [11] = biological target: Voltage-gated inwardly rectifying potassium channel KCNH2 (Homo sapiens) (UniProt Q12809); experiment: Human Ether-a-go-go-Related Gene (hERG) channel small molecule antagonists: fluorescence cell-based qHTS assay (AID 1671200);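 further: hERG-expressing U2OS cells given a thallium stimulus after FluxOR II dye loading; series mostly up to about 77 µM; nearly all actives have a fitted effect of over 50% in size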
# Chain of Voltage-gated inwardly rectifying potassium channel KCNH2 (Homo sapiens) (Q12809 whole entry, looked up): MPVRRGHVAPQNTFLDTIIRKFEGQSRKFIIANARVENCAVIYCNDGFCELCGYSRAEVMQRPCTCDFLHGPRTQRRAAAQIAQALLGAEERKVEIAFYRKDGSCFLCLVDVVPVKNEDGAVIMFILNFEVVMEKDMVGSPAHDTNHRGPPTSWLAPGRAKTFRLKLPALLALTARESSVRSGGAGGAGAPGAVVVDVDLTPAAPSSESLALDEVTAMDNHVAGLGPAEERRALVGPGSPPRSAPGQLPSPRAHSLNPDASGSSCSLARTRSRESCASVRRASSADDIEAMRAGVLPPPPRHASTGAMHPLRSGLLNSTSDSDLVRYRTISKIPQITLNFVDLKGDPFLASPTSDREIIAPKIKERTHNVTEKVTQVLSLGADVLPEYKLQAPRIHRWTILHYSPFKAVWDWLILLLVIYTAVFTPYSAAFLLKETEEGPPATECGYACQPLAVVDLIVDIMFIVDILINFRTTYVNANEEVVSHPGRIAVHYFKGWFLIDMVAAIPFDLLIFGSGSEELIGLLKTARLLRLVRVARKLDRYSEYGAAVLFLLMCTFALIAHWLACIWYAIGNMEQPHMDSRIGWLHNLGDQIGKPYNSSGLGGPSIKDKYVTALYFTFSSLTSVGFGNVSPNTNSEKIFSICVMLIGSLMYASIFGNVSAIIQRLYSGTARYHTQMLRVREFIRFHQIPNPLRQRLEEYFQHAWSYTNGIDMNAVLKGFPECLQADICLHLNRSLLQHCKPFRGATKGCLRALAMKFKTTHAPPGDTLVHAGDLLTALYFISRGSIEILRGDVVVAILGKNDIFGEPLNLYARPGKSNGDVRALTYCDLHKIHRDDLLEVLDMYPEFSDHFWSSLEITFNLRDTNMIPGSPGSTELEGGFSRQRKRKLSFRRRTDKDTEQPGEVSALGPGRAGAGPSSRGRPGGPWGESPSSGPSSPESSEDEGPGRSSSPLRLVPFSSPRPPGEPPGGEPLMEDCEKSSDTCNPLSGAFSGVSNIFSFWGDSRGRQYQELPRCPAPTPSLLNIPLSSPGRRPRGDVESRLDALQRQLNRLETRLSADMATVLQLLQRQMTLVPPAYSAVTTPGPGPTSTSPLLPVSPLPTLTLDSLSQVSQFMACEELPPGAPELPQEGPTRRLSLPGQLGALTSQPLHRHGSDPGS
# How it was run: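 Read-out: thallium influx as a surrogate for potassium, tracked as fluorescence (480 nm ex/540 nm em) every second for 2 min after Stimulus Buffer addition in dye-loaded hERG-U2OS cells.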
# [12] = biological target: Cytochrome P450 3A4 (Homo sapiens) (UniProt P08684); experiment: Cytochrome P450 Family 3 Subfamily A Member 4 (CYP3A4) small molecule antagonists: luciferase reporter qHTS assay (AID 1671201); further: nearly all actives have a fitted effect of over 50% in size; further: potency means the concentration at half of the fitted maximal effect
# Chain of Cytochrome P450 3A4 (Homo sapiens) (P08684 whole entry, looked up): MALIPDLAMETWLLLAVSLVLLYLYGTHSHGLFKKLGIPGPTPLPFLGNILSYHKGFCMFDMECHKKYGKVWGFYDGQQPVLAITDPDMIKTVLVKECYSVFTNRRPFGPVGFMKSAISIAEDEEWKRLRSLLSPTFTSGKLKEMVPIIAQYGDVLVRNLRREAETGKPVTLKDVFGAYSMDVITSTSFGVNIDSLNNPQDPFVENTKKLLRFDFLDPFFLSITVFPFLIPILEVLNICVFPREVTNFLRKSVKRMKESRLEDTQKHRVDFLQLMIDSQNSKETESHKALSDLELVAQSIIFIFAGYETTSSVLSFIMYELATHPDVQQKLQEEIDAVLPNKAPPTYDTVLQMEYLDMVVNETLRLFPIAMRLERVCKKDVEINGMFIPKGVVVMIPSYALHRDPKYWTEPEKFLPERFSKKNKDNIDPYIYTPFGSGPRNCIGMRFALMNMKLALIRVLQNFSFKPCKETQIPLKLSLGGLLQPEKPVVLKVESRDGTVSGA
# How it was run: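 Luminescent readout (RLU) proportional to CYP3A4 activity, from luciferin generated off a proluciferin substrate. Enzyme–substrate mix plus compound 10 min at room temp, NADPH regeneration 1 h, detection reagent 20 min.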
# [13] = biological target: Cytochrome P450 1A2 (Homo sapiens) (UniProt P05177); experiment: Cytochrome P450 Family 1 Subfamily A Member 2 (CYP1A2) small molecule antagonists: luciferase reporter qHTS assay (AID 1671199); further: nearly all actives have a fitted effect of over 50% in size; further: potency means the concentration at half of the fitted maximal effect
# Chain of Cytochrome P450 1A2 (Homo sapiens) (P05177 whole entry, looked up): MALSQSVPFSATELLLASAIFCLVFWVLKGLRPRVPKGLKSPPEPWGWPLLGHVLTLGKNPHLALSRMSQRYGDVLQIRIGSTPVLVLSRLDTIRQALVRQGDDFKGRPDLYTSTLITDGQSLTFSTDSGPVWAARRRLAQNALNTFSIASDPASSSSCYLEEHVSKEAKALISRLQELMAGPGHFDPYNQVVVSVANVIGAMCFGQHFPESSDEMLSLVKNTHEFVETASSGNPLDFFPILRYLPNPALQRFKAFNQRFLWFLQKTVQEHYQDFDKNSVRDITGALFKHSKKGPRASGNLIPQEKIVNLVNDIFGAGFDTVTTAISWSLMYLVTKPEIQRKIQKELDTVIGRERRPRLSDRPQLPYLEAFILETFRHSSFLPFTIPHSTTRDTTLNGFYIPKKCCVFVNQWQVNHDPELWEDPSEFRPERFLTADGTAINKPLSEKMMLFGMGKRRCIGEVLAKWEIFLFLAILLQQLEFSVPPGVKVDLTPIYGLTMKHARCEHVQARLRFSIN
# How it was run: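 P450-Glo CYP1A2 enzyme–proluciferin substrate mix with compound 10 min at room temperature, then NADPH regeneration 1 h at room temperature. Luciferin detection reagent added, luminescence read after 20 min; furafylline positive control.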
Compound,outcome [1],Potency [2],outcome [3],Potency [4],outcome [5],outcome [6],Potency [7],Potency [8],Potency [9],Potency [10],Potency [11],Potency [12],Potency [13]
C=C(C)C(=O)NCCCN(C)C,inactive,inactive,inactive,inactive,inactive,inactive,inactive,inactive,inactive,inactive,inactive,inactive,–
CCCCCCOC(=O)c1ccccc1O,inactive,inactive,inactive,inactive,inactive,inactive,inactive,inactive,inactive,inactive,–,inactive,–
CC(C)(C)N(CCO)CCO,inactive,inactive,inactive,inactive,inactive,inactive,63.1 µM (active),inactive,inactive,inactive,inactive,inactive,–
CCO[Si](C)(OCC)OCC,inactive,inactive,inactive,inactive,inactive,inactive,inactive,inactive,–,inactive,inactive,28.3 µM (active),–
OCC(CO)(CO)COCC(CO)(CO)CO,inactive,inactive,inactive,inactive,inactive,inactive,inactive,inactive,inactive,inactive,inactive,inactive,–
c1ccc2cnncc2c1,inactive,inactive,inactive,inactive,inactive,inactive,inactive,inactive,–,inactive,inactive,inactive,14.2 µM (active)
CC1(C)OC(=O)Nc2ccc(Br)cc21,inactive,inactive,inactive,inactive,inactive,inactive,23.7 µM (active),inactive,17.4 µM (active),–,inactive,–,–
CN(C)C(=O)Nc1ccccc1,inactive,inactive,inactive,inactive,inactive,inactive,inactive,inactive,–,inactive,inactive,inactive,–
CC(C)CCCCCCN,inactive,inactive,inactive,inactive,inactive,inactive,inactive,–,inactive,inactive,inactive,inactive,inactive
NC(=O)c1c(Cl)cccc1Cl,inactive,inactive,inactive,inactive,inactive,inactive,0.0611 µM (active),–,20 µM (active),inactive,inactive,31.7 µM (active),–
Cc1ccccc1Br,inactive,inactive,inactive,inactive,inactive,inactive,inactive,–,79.1 µM (active),–,inactive,inactive,–
Oc1ccc2c(c1)OC[C@@H](N1CCC(O)(c3ccc(F)cc3)CC1)[C@H]2O,inactive,inactive,inactive,inactive,inactive,inactive,11.9 µM (active),–,3.89 µM (active),13.8 µM (active),inactive,inactive,7.76 µM (active)
CC(=O)OC(C)(C)C,inactive,inactive,inactive,inactive,inactive,inactive,inactive,–,–,inactive,inactive,inactive,inactive
CO[Si](OC)(OC)OC,inactive,inactive,inactive,inactive,inactive,inactive,inactive,–,inactive,inactive,inactive,inactive,31 µM (active)
CCCOc1ccccc1-c1nc2n[nH]nc2c(=O)[nH]1,inactive,inactive,inactive,inactive,inactive,inactive,inactive,–,inactive,inactive,inactive,inactive,–
CNC(=O)c1c(I)c(NC(=O)CCCCC(=O)Nc2c(I)c(C(=O)O)c(I)c(C(=O)NC)c2I)c(I)c(C(=O)O)c1I,inactive,inactive,inactive,inactive,inactive,inactive,inactive,–,–,inactive,inactive,inactive,inactive
CC(C)CCCC(C)NCCC(C)C (centres undefined),inactive,inactive,inactive,inactive,inactive,inactive,inactive,–,inactive,inactive,inactive,inactive,inactive
COCc1ccc(COC)cc1,inactive,inactive,inactive,inactive,inactive,inactive,inactive,–,inactive,inactive,inactive,inactive,inactive
CC(C)CCOC(=O)CC(C)C,inactive,inactive,inactive,inactive,inactive,inactive,inactive,–,inactive,inactive,inactive,inactive,inactive
Cc1ccc(Nc2ccc(O)c3c2C(=O)c2ccccc2C3=O)cc1,inactive,inactive,inactive,inactive,inactive,inactive,inactive,–,inactive,–,inactive,inactive,–
C=C(C)C1CC=C(C)C(O)C1 (centres undefined),inactive,inactive,inactive,inactive,inactive,inactive,48.8 µM (active),–,inactive,inactive,inactive,inactive,40.1 µM (active)
CCCCCCCCCCCCCCC,inactive,inactive,inactive,inactive,inactive,inactive,inactive,–,inactive,inactive,inactive,inactive,inactive
Cc1ccc(N)cc1[N+](=O)[O-],inactive,inactive,inactive,inactive,inactive,inactive,10.9 µM (active),–,inactive,35.8 µM (active),inactive,40.2 µM (active),8.02 µM (active)
CC(C)(O)c1ccccc1,inactive,inactive,inactive,inactive,inactive,inactive,inactive,inactive,–,–,inactive,inactive,–
c1ccc(SCCSc2ccccc2)cc1,inactive,inactive,inactive,inactive,inactive,inactive,7.63 µM (active),–,3.53 µM (active),–,inactive,inactive,31.4 µM (active)
